From the supplement of paper PMC4022240
± gives the standard deviation.

T1: HaloTag-ATRX ADD domain (163-292)
T1 chain: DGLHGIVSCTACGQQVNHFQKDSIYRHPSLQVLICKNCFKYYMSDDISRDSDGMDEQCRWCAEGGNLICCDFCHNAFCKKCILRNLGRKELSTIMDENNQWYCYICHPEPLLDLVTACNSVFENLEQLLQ

B1: Unmod H3 variant P F Q R L V R E I A Q D F (peptide)
chain: PFQRLVREIAQDF
B2: Unmod H3 variant R K S A P S T G G V K K P (peptide)
chain: RKSAPSTGGVKKP
B3: Unmod H3 variant A T K A A R K S A P S T G (peptide)
chain: ATKAARKSAPSTG
B4: Unmod H3 variant A R T K Q T A R K S T G G (peptide)
chain: ARTKQTARKSTGG
B5: Unmod H3 variant V G L F E D T N L C A I H (peptide)
chain: VGLFEDTNLCAIH
B6: Unmod H3 variant A L Q E A S E A Y L V G L (peptide)
chain: ALQEASEAYLVGL
B7: Unmod H3 variant Q D F K T D L R F Q S S A (peptide)
chain: QDFKTDLRFQSSA
B8: Unmod H3 variant A T G G V K K P H R Y R P (peptide)
chain: ATGGVKKPHRYRP
B9: Unmod H2B variant E I Q T A V R L L L P G E (peptide)
chain: EIQTAVRLLLPGE
B10: Unmod H3 variant V R E I A Q D F K T D L R (peptide)
chain: VREIAQDFKTDLR
B11: Unmod H2B variant P G E L A K H A V S E G T (peptide)
chain: PGELAKHAVSEGT
B12: Unmod H3 variant R K S A P A T G G V K K P (peptide)
chain: RKSAPATGGVKKP
B13: Unmod H3 variant A L Q E A C E A Y L V G L (peptide)
chain: ALQEACEAYLVGL
B14: Unmod H3 variant P R K Q L A T K A A R K S (peptide)
chain: PRKQLATKAARKS
B15: Unmod H3 variant A T K A A R K S A P A T G (peptide)
chain: ATKAARKSAPATG
B16: Unmod H3 variant T A R K S T G G K A P R K (peptide)
chain: TARKSTGGKAPRK
B17: Unmod H2B variant E G T K A V T K Y T S A K (peptide)
chain: EGTKAVTKYTSAK
B18: Unmod H3 variant T G G K A P R K Q L A T K (peptide)
chain: TGGKAPRKQLATK
B19: Unmod H2B variant E G T K A V T K Y T S S K (peptide)
chain: EGTKAVTKYTSSK
B20: Unmod H2B variant K H A V S E G T K A V T K (peptide)
chain: KHAVSEGTKAVTK

Target: T1, HaloTag-ATRX ADD domain (163-292)
Test: peptide microarray binding signal (635 nm), min-max normalized on array (fraction of array maximum); higher = stronger binding
Conditions: peptide region: Unmod H3 variant; binder concentration: 50 nM
How it was run: (§1)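 Within each library, mean intensities of triplicate spots were min-max scaled to give the binding signal. The spots were histone 13-mer peptide–cellulose conjugates on nitrocellulose with a Cy3 tracer, blocked overnight at 4°C. They were then probed for 1 h at 4°C using biotin-labelled HaloTag reader fusions (10 nM to 1 μM) with streptavidin-Alexa Fluor 647 or rabbit histone antibodies (1:10,000 to 1:2,000) with anti-rabbit Alexa 647, and scanned at 635 nm for signal and 532 nm for misprints on an Axon GenePix 4000B.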

Binder | peptide microarray binding signal
B1 | 0.0275 ± 0.0017
B2 | 0.002821 ± 2.4e-05
B3 | 0.00285 ± 0.00016
B4 | 0.00445 ± 0.00012
B5 | 0.00179 ± 3.6e-05
B6 | 0.001818 ± 8.5e-06
B7 | 0.00483 ± 6.5e-05
B8 | 0.00552 ± 0.0011
B10 | 0.00495 ± 9.5e-05
B12 | 0.00398 ± 4.1e-05
B13 | 0.00166 ± 5.9e-05
B14 | 0.00345 ± 4.2e-05
B15 | 0.00646 ± 0.00048
B16 | 0.00552 ± 0.00053
B18 | 0.00389 ± 0.00042

Same assay, conditions: peptide region: Unmod H3 variant; binder concentration: 500 nM

Binder | peptide microarray binding signal
B1 | 0.0328 ± 0.0016
B2 | 0.0103 ± 0.00037
B3 | 0.00757 ± 0.00026
B4 | 0.00991 ± 0.00023
B5 | 0.0031 ± 4.8e-05
B6 | 0.00233 ± 5.1e-05
B7 | 0.011 ± 0.00018
B8 | 0.00938 ± 0.0008
B10 | 0.0115 ± 0.00061
B12 | 0.0111 ± 0.0002
B13 | 0.00148 ± 3.6e-05
B14 | 0.0108 ± 0.00017
B15 | 0.0104 ± 0.0015
B16 | 0.0118 ± 0.00044
B18 | 0.00729 ± 0.00021

Target: HaloTag-ING2 PHD (mouse Ing2 200-280)
Test: as above
Conditions: peptide region: Unmod H3 variant; binder concentration: 10 nM
How it was run: as §1

Binder | peptide microarray binding signal
B1 | 0.01385 ± 8.4e-05
B2 | 0.00674 ± 8.2e-05
B3 | 0.0164 ± 0.0095
B4 | 0.00824 ± 0.00015
B5 | 0.002686 ± 1.5e-05
B6 | 0.00292 ± 5.6e-05
B7 | 0.00973 ± 0.00021
B8 | 0.00537 ± 0.00055
B10 | 0.00853 ± 0.00018
B12 | 0.008 ± 0.00021
B13 | 0.00179 ± 2.8e-05
B14 | 0.00722 ± 0.00031
B15 | 0.00776 ± 0.00056
B16 | 0.00633 ± 0.00044
B18 | 0.00788 ± 0.00069

Same assay, conditions: peptide region: Unmod H3 variant; binder concentration: 100 nM

Binder | peptide microarray binding signal
B1 | 0.0259 ± 0.0054
B2 | 0.0212 ± 0.0031
B3 | 0.00943 ± 0.00062
B4 | 0.01502 ± 0.00015
B5 | 0.00241 ± 4e-05
B6 | 0.00206 ± 7.3e-05
B7 | 0.0168 ± 0.0012
B8 | 0.0186 ± 0.0068
B10 | 0.0134 ± 0.00073
B12 | 0.021 ± 0.00036
B13 | 0.00163 ± 4.4e-05
B14 | 0.0163 ± 0.00099
B15 | 0.015 ± 0.0022
B16 | 0.019 ± 0.0047
B18 | 0.00985 ± 0.00081

Target: anti-H3K4me3 antibody ab8580
Test: as above
Conditions: peptide region: Unmod H3 variant; binder concentration: 1:2,000 dilution
How it was run: as §1

Binder | peptide microarray binding signal
B1 | 0.00315 ± 0.00022
B2 | 0.000963 ± 5e-05
B3 | 0.00109 ± 3.3e-05
B4 | 0.0014 ± 4.3e-05
B5 | 0.000472 ± 9.3e-06
B6 | 0.0004719 ± 4.7e-06
B7 | 0.00276 ± 8.1e-05
B8 | 0.000585 ± 3.7e-05
B10 | 0.00247 ± 5.5e-05
B12 | 0.000831 ± 5.9e-05
B13 | 0.0004342 ± 4.3e-06
B14 | 0.00119 ± 3.4e-05
B15 | 0.00119 ± 3.4e-05
B16 | 0.001 ± 4.5e-05
B18 | 0.00126 ± 8.1e-05

Same assay, conditions: peptide region: Unmod H3 variant; binder concentration: 1:10,000 dilution

Binder | peptide microarray binding signal
B1 | 0.00759 ± 0.00028
B2 | 0.000799 ± 8.3e-06
B3 | 0.001312 ± 1.3e-05
B4 | 0.00205 ± 7.6e-05
B5 | 0.000628 ± 6.7e-06
B6 | 0.000799 ± 8.3e-06
B7 | 0.00542 ± 0.0011
B8 | 0.000456 ± 1.3e-05
B10 | 0.00474 ± 0.00018
B12 | 0.001312 ± 1.3e-05
B13 | 0.000628 ± 6.7e-06
B14 | 0.0012 ± 1.2e-05
B15 | 0.001712 ± 1.6e-05
B16 | 0.00114 ± 1.2e-05
B18 | 0.001541 ± 1.5e-05

Target: anti-H3K9me3 antibody ab8898
Test: as above
Conditions: peptide region: Unmod H3 variant; binder concentration: 1:2,000 dilution
How it was run: as §1

Binder | peptide microarray binding signal
B1 | 0.00316 ± 0.00013
B2 | 0.000468 ± 9e-06
B3 | 0.000695 ± 2.7e-05
B4 | 0.00101 ± 3.2e-05
B5 | 0.000287 ± 7.8e-06
B6 | 0.000453 ± 1.5e-05
B7 | 0.00157 ± 6.5e-05
B8 | 0.000227 ± 7.1e-06
B10 | 0.00248 ± 0.00019
B12 | 0.000529 ± 1.3e-05
B13 | 0.000393 ± 1.4e-05
B14 | 0.000785 ± 1.3e-05
B15 | 0.00142 ± 9.9e-05
B16 | 0.000664 ± 1.2e-05
B18 | 0.000876 ± 2.6e-05

Same assay, conditions: peptide region: Unmod H3 variant; binder concentration: 1:10,000 dilution

Binder | peptide microarray binding signal
B1 | 0.00427 ± 5.7e-05
B2 | 0.000634
B3 | 0.000923 ± 9.6e-06
B4 | 0.00115
B5 | 0.000807
B6 | 0.000634
B7 | 0.00202 ± 3.2e-05
B8 | 0.000461 ± 8.7e-06
B10 | 0.00259 ± 9.2e-05
B12 | 0.000692 ± 7.3e-06
B13 | 0.000519 ± 5.6e-06
B14 | 0.000923 ± 9.6e-06
B15 | 0.00127 ± 1.3e-05
B16 | 0.000923 ± 9.6e-06
B18 | 0.000807

Target: T1, HaloTag-ATRX ADD domain (163-292)
Test: as above
Conditions: peptide region: Unmod H2B variant; binder concentration: 50 nM
How it was run: as §1

Binder | peptide microarray binding signal
B9 | 0.0176 ± 0.00047
B11 | 0.01009 ± 9.9e-05
B17 | 0.0108 ± 0.00025
B19 | 0.00473 ± 0.00015
B20 | 0.00533 ± 0.00061

Same assay, conditions: peptide region: Unmod H2B variant; binder concentration: 500 nM

Binder | peptide microarray binding signal
B9 | 0.041 ± 0.0018
B11 | 0.0228 ± 0.001
B17 | 0.0351 ± 0.00073
B19 | 0.00681 ± 0.00052
B20 | 0.00738 ± 0.00021

Target: HaloTag-ING2 PHD (mouse Ing2 200-280)
Test: as above
Conditions: peptide region: Unmod H2B variant; binder concentration: 10 nM
How it was run: as §1

Binder | peptide microarray binding signal
B9 | 0.0245 ± 0.0014
B11 | 0.0117 ± 0.00035
B17 | 0.00776 ± 0.00021
B19 | 0.00561 ± 0.00046
B20 | 0.00406 ± 5.6e-05

Same assay, conditions: peptide region: Unmod H2B variant; binder concentration: 100 nM

Binder | peptide microarray binding signal
B9 | 0.0434 ± 0.0033
B11 | 0.0287 ± 0.0019
B17 | 0.0322 ± 0.0032
B19 | 0.01276 ± 6.8e-05
B20 | 0.0122 ± 0.00094

Target: anti-H3K4me3 antibody ab8580
Test: as above
Conditions: peptide region: Unmod H2B variant; binder concentration: 1:2,000 dilution
How it was run: as §1

Binder | peptide microarray binding signal
B9 | 0.00893 ± 0.00076
B11 | 0.0133 ± 0.0011
B17 | 0.00196 ± 9.7e-05
B19 | 0.00121 ± 0.00013
B20 | 0.000906 ± 6.3e-05

Same assay, conditions: peptide region: Unmod H2B variant; binder concentration: 1:10,000 dilution

Binder | peptide microarray binding signal
B9 | 0.0164 ± 0.00068
B11 | 0.0163 ± 0.00093
B17 | 0.0028 ± 0.00015
B19 | 0.001712 ± 1.6e-05
B20 | 0.0012 ± 3.2e-05

Target: anti-H3K9me3 antibody ab8898
Test: as above
Conditions: peptide region: Unmod H2B variant; binder concentration: 1:2,000 dilution
How it was run: as §1

Binder | peptide microarray binding signal
B9 | 0.00628 ± 0.00047
B11 | 0.00447 ± 0.00018
B17 | 0.000544 ± 1.7e-05
B19 | 0.000468 ± 9e-06
B20 | 0.000378 ± 7.5e-06

Same assay, conditions: peptide region: Unmod H2B variant; binder concentration: 1:10,000 dilution

Binder | peptide microarray binding signal
B9 | 0.0106 ± 0.0002
B11 | 0.00484 ± 7.1e-05
B17 | 0.00115
B19 | 0.000923 ± 9.6e-06
B20 | 0.000865 ± 9e-06
